Rows were chosen to be rich in hits. Some 3.1% of all compounds tested hit in one or more screens of this group.
E coli Lon inh: inhibitors of E. coli Lon protease; P0A9M0; purified E. coli Lon protease, fluorescence polarization; inhibition, % at 7.94 µM; hit rate 0.42% among 360,000; in the data active = inhibition above about 13%, passing the limit was not always enough;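 note: 0% = enzyme with probe and DMSO and 100% = no enzyme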
PAFAH1B2 FP inh: PAFAH1B2 (human) inhibition; P68402; recombinant PAFAH1B2, FP-rhodamine activity probe, fluorescence polarization; inhibition, % at 3.39 µM; hit rate 1.2% among 340,000;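 active = inhibition above the mean of all tested compounds plus 3 SD, cut at about 24% in these data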;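 note: 0% = enzyme with DMSO and 100% = wells lacking PAFAH1B2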
pPAFAH FP inh: pPAFAH (human) enzyme inhibition | recombinant pPAFAH, FP-rhodamine probe fluorescence polarization | inhibition, % at 3.39 µM | hit rate 1.5% among 330,000 | AID 463082;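 active = inhibition above the mean inhibition across the screen plus 3 SD, cut at about 25% in these data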;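 note: inhibitors block binding of the rhodamine activity-based probe so polarization drops; 0% = enzyme with DMSO and 100% = wells lacking pPAFAH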
PAFAH2 inh: PAFAH2 (human) inhibition; Q99487; recombinant PAFAH2, FP-rhodamine activity probe, fluorescence polarization; inhibition, % at 3.39 µM; hit rate 0.99% among 340,000;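 active = inhibition above the mean over all tested compounds plus 3 SD, cut at about 30% in these data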;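 note: inhibitors block probe labeling of enzyme so polarization drops; 0% = enzyme with DMSO and 100% = wells lacking PAFAH2 protein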
Rin1-Abl PPI inh: blocks binding of human Rin1 to Abl. P00519+Q13671. TR-FRET Rin1/Abl binding, biochemical. inhibition, % at 7.35 µM. hit rate 0.4% among 360,000; in the data active = inhibition above about 5%, passing the limit was not always enough
Target sequence (P00519 whole entry, looked up): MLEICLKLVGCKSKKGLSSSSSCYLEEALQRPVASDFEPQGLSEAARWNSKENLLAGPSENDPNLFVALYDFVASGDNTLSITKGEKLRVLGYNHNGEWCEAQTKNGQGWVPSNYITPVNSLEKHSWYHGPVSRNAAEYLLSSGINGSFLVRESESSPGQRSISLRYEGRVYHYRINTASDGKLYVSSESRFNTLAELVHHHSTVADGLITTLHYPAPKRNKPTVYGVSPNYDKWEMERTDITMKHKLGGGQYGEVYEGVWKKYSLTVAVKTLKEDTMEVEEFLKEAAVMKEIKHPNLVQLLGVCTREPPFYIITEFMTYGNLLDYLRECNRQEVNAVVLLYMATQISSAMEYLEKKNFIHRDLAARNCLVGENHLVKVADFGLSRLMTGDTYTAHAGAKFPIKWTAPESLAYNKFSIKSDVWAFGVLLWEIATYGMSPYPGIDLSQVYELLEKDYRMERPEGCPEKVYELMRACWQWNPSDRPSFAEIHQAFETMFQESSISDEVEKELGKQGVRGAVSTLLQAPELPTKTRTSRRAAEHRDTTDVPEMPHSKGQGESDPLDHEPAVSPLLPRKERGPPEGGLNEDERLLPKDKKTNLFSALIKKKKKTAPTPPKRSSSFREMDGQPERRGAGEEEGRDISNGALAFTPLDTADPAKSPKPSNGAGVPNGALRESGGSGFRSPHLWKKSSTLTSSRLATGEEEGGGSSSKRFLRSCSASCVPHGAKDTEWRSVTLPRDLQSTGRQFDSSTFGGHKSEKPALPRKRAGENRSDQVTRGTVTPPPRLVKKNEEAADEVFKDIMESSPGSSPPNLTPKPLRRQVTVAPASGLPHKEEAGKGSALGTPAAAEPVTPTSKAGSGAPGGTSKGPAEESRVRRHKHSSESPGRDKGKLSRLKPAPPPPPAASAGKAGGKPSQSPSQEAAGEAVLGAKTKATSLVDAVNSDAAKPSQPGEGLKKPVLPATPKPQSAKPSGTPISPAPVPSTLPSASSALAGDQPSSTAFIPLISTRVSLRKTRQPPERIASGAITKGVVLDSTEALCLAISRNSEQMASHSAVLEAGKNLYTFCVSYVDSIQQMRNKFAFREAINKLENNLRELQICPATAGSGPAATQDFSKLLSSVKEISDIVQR
Target sequence (Q13671 whole entry, looked up): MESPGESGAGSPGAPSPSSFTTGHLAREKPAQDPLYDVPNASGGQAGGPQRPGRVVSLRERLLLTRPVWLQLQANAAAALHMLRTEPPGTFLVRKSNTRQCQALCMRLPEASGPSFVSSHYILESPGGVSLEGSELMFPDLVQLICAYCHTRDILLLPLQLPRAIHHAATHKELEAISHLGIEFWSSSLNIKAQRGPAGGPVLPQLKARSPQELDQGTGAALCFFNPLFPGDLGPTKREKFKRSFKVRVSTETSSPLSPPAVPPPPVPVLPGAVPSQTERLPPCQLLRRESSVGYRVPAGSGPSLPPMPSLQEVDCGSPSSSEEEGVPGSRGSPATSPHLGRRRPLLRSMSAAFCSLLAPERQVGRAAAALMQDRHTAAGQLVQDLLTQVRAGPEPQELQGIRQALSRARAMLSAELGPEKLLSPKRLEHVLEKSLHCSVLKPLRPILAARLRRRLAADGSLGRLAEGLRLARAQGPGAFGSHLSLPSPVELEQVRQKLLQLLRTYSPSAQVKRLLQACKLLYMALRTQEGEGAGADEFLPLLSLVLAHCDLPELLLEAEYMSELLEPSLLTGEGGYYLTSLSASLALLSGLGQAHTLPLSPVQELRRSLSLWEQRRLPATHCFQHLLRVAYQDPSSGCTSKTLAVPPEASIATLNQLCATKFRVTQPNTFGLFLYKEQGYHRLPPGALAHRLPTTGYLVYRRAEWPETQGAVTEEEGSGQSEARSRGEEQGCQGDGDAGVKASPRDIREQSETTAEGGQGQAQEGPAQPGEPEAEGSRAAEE
PAFAH1B3 inh: PAFAH1B3 (human) inhibition; inhibition, % at 3.39 µM; AID 492972; Q15102; hit rate 0.28% among 340,000; recombinant PAFAH1B3, FP-rhodamine probe, fluorescence polarization;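 active = inhibition above the screen-wide average of all tested compounds plus 3 SD, cut at about 25% in these data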;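 note: 0% = enzyme with DMSO only and 100% = wells lacking PAFAH1B3 protein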
PAFAH2 confirm: confirmation of human PAFAH2 inhibitors; shares compounds with PAFAH2 inh; recombinant PAFAH2, FP-rhodamine activity probe, fluorescence polarization; inhibition, % at 3.39 µM; hit rate 65% among 2,300;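 active = mean inhibition over three repeats above a set limit taken from the earlier primary screen, cut at about 30% in these data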;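 note: inhibitor blocks binding of rhodamine activity probe so polarization falls; 0% = enzyme with DMSO and 100% = wells lacking PAFAH2 protein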
Numbers without * were called inactive; · = not tested or not shown.

SMILES	E coli Lon inh	PAFAH1B2 FP inh	pPAFAH FP inh	PAFAH2 inh	Rin1-Abl PPI inh	PAFAH1B3 inh	PAFAH2 confirm
Cc1cc(C(=O)OCC(=O)NC(C)c2ccc(F)cc2)c(C)o1 (configuration not stated)	-6	4	-8	48*	1	1	34*
CC(=O)Nc1nn(C)c2nc3cc(C)ccc3cc12	-2	0	4	8	-4	3	·
CCc1ccccc1NC(=O)COC(=O)c1cccs1	2	5	8	80*	2	-2	76*
CC(Sc1nnc(C2CC2)n1C1CC1)C(=O)c1ccc(Br)cc1 (configuration not stated)	7	10	·	1	-1	1	·
COc1cccc2cc(C(=O)NCCc3ccccc3)oc12	-1	5	0	-2	-4	4	·
O=C(COC(=O)C12CC3CC(CC(C3)C1)C2)Nc1ccccc1F	-7	11	11	40*	-4	12	29
Cc1cccc(NC(=O)CCCN=C2NS(=O)(=O)c3ccccc32)c1C	2	0	1	4	-4	2	·
Cc1oc(-c2cccs2)nc1CNC[C@H]1O[C@@H](n2cnc(C(N)=O)n2)[C@H](O)[C@@H]1O	-5	-5	·	1	-5	7	·
CN(C(=O)COC(=O)c1ccc2ccccc2n1)C1CCCCC1	-14	0	19	0	-2	12	·
O=C(CCN1C(=O)/C(=C/c2ccc(F)cc2)SC1=S)Nc1cc([N+](=O)[O-])ccc1O	-1	6	5	65*	0	8	69*
CN(C)c1ccc(C(=O)OCc2ccc(Br)cc2)cc1	9	12	10	34*	-4	-2	35*
CN(C)S(=O)(=O)c1cccc(NC(=O)COC(=O)c2cccn2C)c1	-15	5	6	36*	-1	-1	22
Cc1ccc(/C=C/C(=O)OCC(=O)NC(C)c2ccccc2)o1 (configuration not stated)	8	4	5	54*	-3	6	38*
CCCn1c(NC(=O)CCS(=O)(=O)c2ccc(C)cc2)nc2ccccc21	-45	-4	10	-5	-1	-3	·
CCOC(=O)CSc1nc(Nc2ccc3c(c2)OCO3)c2ccccc2n1	3	5	15	3	0	6	·
O=[N+]([O-])c1cc(S(=O)(=O)N2CCCC2)ccc1O	-15	-1	3	4	-1	-9	·
CCN(C(=O)c1c(C)cc(=O)oc1C)c1ccc2c(c1)OCO2	-6	-2	2	-1	-2	8	·
CCN1CCN(C(=O)C2CCN(S(=O)(=O)c3ccc(Br)cc3)CC2)CC1	4	7	·	-2	2	8	·
COc1ccccc1NC(=O)CSc1nnc(Cc2cccs2)n1C	-13	3	1	66*	-2	5	1
COc1ccc(C(=O)n2nc(C)c(Br)c2C)cc1	-3	4	5	31*	0	4	9
O=C(COC(=O)/C=C/c1cccc(C(F)(F)F)c1)NC1CCCCCC1	-9	1	-4	31*	2	3	43*
Cc1cccc(C(=O)NNC(=O)c2ccccc2O)c1	-1	4	2	35*	0	-1	16
CCOC(=O)[C@]12CCC=C1N(Cc1ccc(Cl)cc1Cl)C(=O)[C@H](CC(=O)NCC1CCCCC1)C2	0	·	·	·	·	·	·
CC(C)OCCCNC(=O)COc1ccc2oc3c(c2c1)CCCC3	-6	-2	16	4	-1	4	·
Cc1ccc(Cl)cc1NC(=O)COC(=O)c1ccc(CN2CCCC2=O)cc1	12	0	4	60*	0	5	43*
SMILES	E coli Lon inh	PAFAH1B2 FP inh	pPAFAH FP inh	PAFAH2 inh	Rin1-Abl PPI inh	PAFAH1B3 inh	PAFAH2 confirm
O=C(COC(=O)c1ccc(O)cc1)Nc1ccc2c(c1)OCO2	-10	2	11	89*	2	4	81*
Cc1cccc(C(=O)NNC(=O)c2ccccc2C)c1	-4	1	4	3	3	4	·
COc1cc(/C=C/C(=O)OCC(=O)NCC2CCCO2)ccc1OCC#N (configuration not stated)	0	4	4	43*	-3	2	30*
CCOc1cc(C(=O)OCC(=O)Nc2cc(C)on2)ccc1OCC(C)C	9	0	0	33*	-1	7	29
O=C(O)C(Cc1ccccc1)N1C(=O)c2c(Cl)c(Cl)c(Cl)c(Cl)c2C1=O (configuration not stated)	-5	6	0	32*	-3	-3	26
CCN(CC)N=Nc1ccc(S(=O)(=O)Nc2nc(C)cc(C)n2)cc1	8	2	1	0	1	-5	·
COC(=O)Nc1nc(-c2ccccc2)c(C(=O)c2ccccc2)s1	0	17	0	53*	0	-3	50*
CCOC(=O)N(C)c1c(CC)nc2c(OCc3cc(Cl)cc(Cl)c3)cccn12	-7	·	·	·	2	·	·
ON(CCc1ccccn1)Cc1ccccc1	1	2	·	6	0	7	·
CC[C@@H]1C=C(C(=O)O)[C@H](c2ccc(C)cc2)N1S(=O)(=O)c1ccc(C)cc1	0	8	2	1	-1	7	·
N#Cc1ccc2nc3c(nc2c1)CCCC3	2	1	-1	-6	2	6	·
CCN(CC)S(=O)(=O)c1cc(NC(=O)COC(=O)c2ccc(NC(=O)CC#N)cc2)ccc1C	-11	-9	20	51*	0	-21	50*
CC(=O)Nc1ccc(C(=O)OCC(=O)Nc2c(F)cccc2F)cc1	0	4	-2	50*	-3	7	38*
COC(=O)C(C)Sc1nc2ccsc2c(=O)n1Cc1ccccc1 (configuration not stated)	8	2	2	35*	-1	0	24
O=C(COC(=O)/C=C/c1ccccc1)Nc1cc(C(F)(F)F)ccc1N1CCOCC1	-4	-1	4	56*	0	4	57*
CC1(C)CSC(C)(C)C(=O)N1	-4	1	·	1	2	8	·
O=C(COC(=O)c1ccc(Cl)nc1)Nc1ccc2c(c1)OCO2	-11	-1	1	53*	4	-1	39*
CC(=O)Oc1ccc(C(c2ccc(OC(C)=O)cc2)c2ccccn2)cc1	2	20	0	-2	-2	6	·
Cc1ccc(C(=O)OCC(=O)NN2C(=O)NC3(CCC(C)CC3)C2=O)cc1 (configuration not stated)	5	-3	15	74*	-1	1	54*
COCCNC(=O)c1ccc(N2CC3CC(C2)c2cccc(=O)n2C3)c(NC(=O)c2cc(OC)cc(OC)c2)c1 (configuration not stated)	3	-4	4	4	-4	7	·
COc1ccc(/C=C2/SC(=S)N(CCC(=O)O)C2=O)cc1	0	0	6	3	-3	10	·

Assay outcomes (PubChem)
